PubChem BioAssay (NCI)
The panel holds about 83,000 compounds, 20% with a hit somewhere; the sample as a whole holds those more often.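 Each cell line was grown in a 96-well plate and treated with one concentration of compound for 48 hours. Values below 10 were considered active.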 Values without a mark were called inactive. Calls of active or inactive are those of the source.

Tests used:
Experiment in all cases: NCI-60 one-dose screen, 48 h (100 = growth as untreated, 0 = no growth, -100 = all killed)
Conditions in all cases: 10 µM unless noted
HCT-15 colon = system: HCT-15 colon
HT29 colon = system: HT29 colon
SNB-75 CNS = system: SNB-75 CNS
SNB-19 CNS = system: SNB-19 CNS
U251 CNS = system: U251 CNS
PC-3 prostate = system: PC-3 prostate
SK-MEL-5 melanoma = system: SK-MEL-5 melanoma
UACC-62 melanoma = system: UACC-62 melanoma
LOX IMVI melanoma = system: LOX IMVI melanoma
SK-MEL-28 melanoma = system: SK-MEL-28 melanoma
SK-MEL-2 melanoma = system: SK-MEL-2 melanoma
EKVX NSCLC = system: EKVX NSCLC
SN12C renal = system: SN12C renal
UO-31 renal = system: UO-31 renal
TK-10 renal = system: TK-10 renal
ACHN renal = system: ACHN renal
CAKI-1 renal = system: CAKI-1 renal
A498 renal = system: A498 renal
CCRF-CEM leukemia = system: CCRF-CEM leukemia
MOLT-4 leukemia = system: MOLT-4 leukemia

| SMILES | growth (HCT-15 colon) | growth (HT29 colon) | growth (SNB-75 CNS) | growth (SNB-19 CNS) [%] | growth (U251 CNS) | growth (PC-3 prostate) | growth (SK-MEL-5 melanoma) | growth (UACC-62 melanoma) | growth (LOX IMVI melanoma) | growth (SK-MEL-28 melanoma) | growth (SK-MEL-2 melanoma) | growth (EKVX NSCLC) [%] | growth (SN12C renal) | growth (UO-31 renal) | growth (TK-10 renal) [%] | growth (ACHN renal) | growth (CAKI-1 renal) | growth (A498 renal) | growth (CCRF-CEM leukemia) | growth (MOLT-4 leukemia) |
| --- | --- | --- | --- | --- | --- | --- | --- | --- | --- | --- | --- | --- | --- | --- | --- | --- | --- | --- | --- | --- |
| Cc1ccccc1NC(=O)c1sc2nc3c(cc2c1N)C(=O)CCC3 | 32.8% | 21.1% | 13.1% | 46.1 | 49% | 30.3% | 18.6% | 36.9% | 47.4% | 52.8% | 58.6% | 87.5 | 64.5% | 77.5% | 81.2 | 49.3% | 55.4% | 31.3% | 30.3% | 67.5% |
| CSc1ccc(/C=C2\C=C(CC(=O)NCc3ccc(C(=O)c4ccccc4)cc3)c3cc(F)ccc32)cc1 | 5.88% (active) | -15.1% (active) | -18.4% (active) | 18.2 | -2.89% (active) | 12.4% | -51.4% (active) | 3.75% (active) | 5.66% (active) | 18.2% | -3.62% (active) | 25.5 | 9.57% (active) | 26.6% | 13.8 | 2.09% (active) | 7.79% (active) | -10.5% (active) | 11.5% | 9.47% (active) |
| CN(C)c1nc(-c2cccs2)n2nc(-c3ccco3)cc2n1 | 79.4% | 93.4% | 86.5% | 102 | 93.6% | 91.2% | 94.1% | 89.7% | 77.6% | 117% | 92.9% | 80.1 | 92% | 57.9% | 103 | 96.9% | 85.5% | 74.1% | 93.9% | 97% |
| COc1cc(OC)c(Cl)cc1N | 96.6% | 107% | 101% | 100 | 104% | 88.7% | 112% | 97.8% | 101% | 109% | 116% | 118 | 93.1% | 91.3% | 105 | 101% | 91.6% | 90.9% | 97.3% | 108% |
| COc1ccc(NC(=O)c2sc3c(=O)[nH]c(C(F)(F)F)nc3c2C)cc1 | 104% | 103% | 93.7% | 112 | 98.6% | 90.5% | 106% | 98.9% | 101% | 109% | 91.5% | 83.8 | 99.8% | 74.2% | 104 | 102% | 85.4% | 108% | 90% | 89.7% |
| O=C(NO)c1ccc(CNc2cccc3nc(C4CC4)n(-c4ccccc4)c(=O)c23)cc1 | 7.98% (active) | 24.8% | 33% | 25.9 | -7.99% (active) | -47% (active) | 2.95% (active) | -22.2% (active) | -34.9% (active) | 9.83% (active) | 53.7% | 42.2 | 15.5% | 3.57% (active) | 13.6 | 3.75% (active) | 7.51% (active) | 13.7% | -13.3% (active) | -21.7% (active) |
| O=[N+]([O-])c1ccc(N=Nc2c(NNc3ccc([N+](=O)[O-])cn3)cc(S(=O)(=O)O)c3ccccc23)nc1 | 68.7% | 40.8% | 91.9% | 95.6 | 68.7% | 67.7% | 92% | 86.4% | 57.9% | 104% | 108% | 91.1 | 81.5% | 52.1% | 88.4 | 57.4% | 64.1% | 77.2% | 65.1% | 70.9% |
| COc1cnc2c(c1)C(=O)c1c-2n(CCCN2CCNCC2)c(=O)c2cc(Cl)ccc12 | -89.4% (active) | -80.4% (active) | 39.7% | 30.4 | -98.4% (active) | -84% (active) | 45.2% | -45% (active) | -84.6% (active) | -88.2% (active) | 43.9% | 29 | 16.5% | -59% (active) | 47.5 | -100% (active) | 33.1% | 13.6% | -69.4% (active) | -54.2% (active) |
| Cc1cc(-c2ccc(N=Nc3c(S(=O)(=O)O)cc4cc(S(=O)(=O)O)cc(O)c4c3O)c(C)c2)ccc1N=Nc1c(S(=O)(=O)O)cc2cc(S(=O)(=O)O)cc(O)c2c1O | 109% | 103% | 82.4% | 106 | 101% | 93.6% | 101% | 114% | 107% | 110% | 90.6% | 79.6 | 116% | 73.9% | 115 | 101% | 78.1% | 122% | 102% | 127% |
| CS(=O)(=O)c1ccc(C(=O)N/N=C/c2ccccc2Cl)cc1 | 102% | 104% | 84.9% | 95.1 | 90.3% | 99% | 111% | 98.5% | 99.9% | 103% | 104% | 97 | 98.3% | 84.3% | 110 | 108% | 97.8% | 91.3% | 108% | 67.7% |
| C(=Nc1ccc(-c2ccc(N=Cc3ccccc3)cc2)cc1)c1ccccc1 | 106% | 93.9% | 83.4% | 107 | 98.3% | 80.3% | 105% | 93.7% | 105% | 99.9% | 109% | 105 | 93.3% | 66.6% | 110 | 101% | 94.3% | 97.9% | 88.3% | 83% |
| C=C(COC(C)=O)[C@H]1CC/C(C)=C/CC/C(C)=C/CC[C@@]2(C)O[C@H]2C1 | 96% | 108% | 109% | 106 | 98.3% | 129% | 108% | 99.6% | 94.6% | 104% | 101% | 106 | 106% | 99.9% | 108 | 99.8% | 126% | 119% | 328% | 110% |
| O=C(CC(=O)c1cccc(Cl)c1)c1cccc(Cl)c1 | 25.9% | 34.7% | 75.3% | 31.3 | 16.7% | 33.3% | 36.8% | 27.2% | 33.2% | 56% | 60.4% | 20.5 | 23.2% | 42.7% | 46.6 | 31.2% | 23.4% | 79.2% | 11.4% | 21.7% |
| O=C(NNC(=O)c1cccc(Cl)c1)c1ccccc1 | 114% | 104% | 99.4% | 119 | 100% | 91.1% | 101% | 123% | 105% | 119% | 100% | 103 | 106% | 99.3% | 117 | 130% | 103% | 73.2% | 98.4% | 100% |
| N/C(=N\OC(=O)c1ccccc1)C(C(=O)NOC(=O)c1ccccc1)C1CCCCC1 (stereo not given) | 53.3% | 96.7% | 35.7% | 76 | -25% (active) | 54.5% | 74.3% | 56.6% | -85.2% (active) | 93.3% | 121% | 66.8 | 89.1% | -50.5% (active) | 92.6 | 25.6% | -55.3% (active) | 86.2% | 30% | 55.9% |
